Where “and” joins values, the source holds several entries; their conditions need not be identical. Equal entries are not always repeated. In all, about 5,500 compounds went through this assay and about 2,000 (36%) were called active. Another 18% or so got no clear call; they are omitted. The list shows a part of the results. A number with no mark means an inactive call. Rule as the data show it: active = normalized growth mostly below about 0.91 (no sharp cut-off); inconclusive = no clear call, values can overlap the other calls; inactive = mostly above about 0.92.
Assay: chemical genetic growth profiling, strain panel (AID 1159580);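 also: tested at 20 µM; growth read once vehicle control cultures reached saturation at 30 °C; 1 = growth at the plate median or of vehicle wells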
Details: S. cerevisiae deletion strains, growth OD

Cc1ccc(N(CC2=NCCN2)c2cccc(O)c2)cc1
normalized growth (locus YAL013W, strain DEP1, stronger effect = lower value): 0.994 and 0.986
normalized growth (locus YAL021C, strain ccr4, stronger effect = lower value): 1.01
normalized growth (locus YAL026C, strain drs2, stronger effect = lower value): 1.02
normalized growth (locus YAL030W, strain snc1, stronger effect = lower value): 1.02
normalized growth (locus YAL040C, strain CLN3, stronger effect = lower value): 1.01
normalized growth (locus YBL061C, strain skt5, stronger effect = lower value): 0.998
normalized growth (locus YBR009C, strain hhf1, stronger effect = lower value): 1.02
normalized growth (locus YBR021W, strain FUR4, stronger effect = lower value): 0.991
normalized growth (locus YBR023C, strain chs3, stronger effect = lower value): 1.02
normalized growth (locus YBR171W, strain sec66, stronger effect = lower value): 1.01
normalized growth (locus YBR229C, strain ROT2, stronger effect = lower value): 1
normalized growth (locus YBR231C, strain swc5, stronger effect = lower value): 1.01
normalized growth (locus YBR279W, strain paf1, stronger effect = lower value): 1.01
normalized growth (locus YCL011C, strain gbp2, stronger effect = lower value): 1.02
normalized growth (locus YCL016C, strain dcc1, stronger effect = lower value): 0.998
normalized growth (locus YCL029C, strain bik1, stronger effect = lower value): 1.01
normalized growth (locus YCL061C, strain MRC1 (second series), stronger effect = lower value): 0.992
normalized growth (locus YCL069W, strain vba3, stronger effect = lower value): 1.02
normalized growth (locus YCR088W, strain abp1, stronger effect = lower value): 1.01
normalized growth (locus YDL005C, strain med2, stronger effect = lower value): 1.02
normalized growth (locus YDL035C, strain GPR1, stronger effect = lower value): 0.985
normalized growth (locus YDL040C, strain nat1, stronger effect = lower value): 1.01
normalized growth (locus YDL074C, strain BRE1, stronger effect = lower value): 0.908
normalized growth (locus YDL101C, strain DUN1, stronger effect = lower value): 0.983
normalized growth (locus YDL134C, strain PPH21, stronger effect = lower value): 0.994
normalized growth (locus YDL185W, strain tfp1, stronger effect = lower value): 1.02
normalized growth (locus YDL192W, strain arf1, stronger effect = lower value): 1.01
normalized growth (locus YDR001C, strain nth1, stronger effect = lower value): 1.01
normalized growth (locus YDR069C, strain doa4, stronger effect = lower value): 0.998
normalized growth (locus YDR101C, strain arx1, stronger effect = lower value): 0.985
normalized growth (locus YDR137W, strain rgp1, stronger effect = lower value): 1.02
normalized growth (locus YDR150W, strain NUM1, stronger effect = lower value): 1.01
normalized growth (locus YDR159W, strain sac3, stronger effect = lower value): 1
normalized growth (locus YDR162C, strain NBP2, stronger effect = lower value): 0.976
normalized growth (locus YDR195W, strain ref2): 1.02
normalized growth (locus YDR297W, strain sur2, stronger effect = lower value): 1.02
normalized growth (locus YDR318W, strain mcm21, stronger effect = lower value): 0.991
normalized growth (locus YDR334W, strain swr1, stronger effect = lower value): 1.04
normalized growth (locus YDR335W, strain msn5, stronger effect = lower value): 1.03
normalized growth (locus YDR363W, strain ESC2, stronger effect = lower value): 1.06
normalized growth (locus YDR388W, stronger effect = lower value): 1.01
normalized growth (locus YDR392W, strain spt3, stronger effect = lower value): 0.95
normalized growth (locus YDR502C, strain sam2, stronger effect = lower value): 0.977
normalized growth (locus YEL003W, strain gim4, stronger effect = lower value): 1.03
normalized growth (locus YEL037C, strain rad23, stronger effect = lower value): 1.03
normalized growth (locus YEL061C, strain CIN8 (second series), stronger effect = lower value): 1.02
normalized growth (locus YEL061C, strain CIN8, stronger effect = lower value): 1.04
normalized growth (locus YER002W, strain NOP16, stronger effect = lower value): 1.01
normalized growth (locus YER015W, strain faa2, stronger effect = lower value): 1.02
normalized growth (locus YER016W, strain bim1, stronger effect = lower value): 1.02
normalized growth (locus YER110C, stronger effect = lower value): 1.03
normalized growth (locus YER111C, strain swi4, stronger effect = lower value): 1.02
normalized growth (locus YER155C, strain BEM2 (second series), stronger effect = lower value): 0.929
normalized growth (locus YER155C, strain BEM2, stronger effect = lower value): 1.01
normalized growth (locus YER167W, strain BCK2, stronger effect = lower value): 0.972
normalized growth (locus YFR010W, strain ubp6, stronger effect = lower value): 1.02
normalized growth (locus YGL078C, strain dbp3, stronger effect = lower value): 0.995
normalized growth (locus YGL086W, strain mad1, stronger effect = lower value): 1.02
normalized growth (locus YGL167C, strain pmr1, stronger effect = lower value): 1.02
normalized growth (locus YGL173C, strain kem1, stronger effect = lower value): 1.01
normalized growth (locus YGL227W, strain vid30, stronger effect = lower value): 1.03
normalized growth (locus YGL240W, strain doc1, stronger effect = lower value): 0.972
normalized growth (locus YGL248W, strain PDE1, stronger effect = lower value): 0.997
normalized growth (locus YGL253W, strain hxk2, stronger effect = lower value): 1.02
normalized growth (locus YGR078C, strain PAC10, stronger effect = lower value): 0.972 and 1.01
normalized growth (locus YGR135W, strain pre9, stronger effect = lower value): 0.976
normalized growth (locus YGR229C, strain SMI1, stronger effect = lower value): 0.912 and 0.979
normalized growth (locus YGR252W, strain gcn5, stronger effect = lower value): 0.926
normalized growth (locus YHR013C, strain ard1, stronger effect = lower value): 1
normalized growth (locus YHR027C, strain rpn1, stronger effect = lower value): 1.01
normalized growth (locus YHR030C, strain SLT2, stronger effect = lower value): 1.01 and 1.04
normalized growth (locus YHR079C, strain IRE1 (second series), stronger effect = lower value): 0.99
normalized growth (locus YHR079C, strain IRE1, stronger effect = lower value): 1.05
normalized growth (locus YHR094C, strain hxt1, stronger effect = lower value): 1
normalized growth (locus YHR129C, strain ARP1, stronger effect = lower value): 0.984
normalized growth (locus YHR142W, strain chs7, stronger effect = lower value): 1.02
normalized growth (locus YHR200W, strain rpn10, stronger effect = lower value): 1
normalized growth (locus YIL066C, strain RNR3, stronger effect = lower value): 1.01
normalized growth (locus YIL073C, strain SPO22, stronger effect = lower value): 1.1
normalized growth (locus YIL125W, strain kgd1, stronger effect = lower value): 0.993
normalized growth (locus YIR030C, strain dcg1, stronger effect = lower value): 1.01
normalized growth (locus YJL092W, strain hpr5, stronger effect = lower value): 1.02
normalized growth (locus YJL095W, strain BCK1 (second series), stronger effect = lower value): 1.01
normalized growth (locus YJL095W, strain BCK1, stronger effect = lower value): 0.905 and 1.04
normalized growth (locus YJL115W, strain asf1, stronger effect = lower value): 1.03
normalized growth (locus YJL129C, strain trk1, stronger effect = lower value): 1.02
normalized growth (locus YJL134W, strain LCB3, stronger effect = lower value): 1.01
normalized growth (locus YJL154C, strain vps35, stronger effect = lower value): 1.03
normalized growth (locus YJL164C, strain tpk1, stronger effect = lower value): 1
normalized growth (locus YJL166W, strain qcr8, stronger effect = lower value): 0.993
normalized growth (locus YJL168C, strain set2, stronger effect = lower value): 1.01
normalized growth (locus YJL187C, strain SWE1 (second series), stronger effect = lower value): 0.993
normalized growth (locus YJL187C, strain SWE1, stronger effect = lower value): 1.01
normalized growth (locus YJR043C, strain POL32, stronger effect = lower value): 0.85 (active)
normalized growth (locus YJR066W, strain TOR1, stronger effect = lower value): 0.978
